PubChem BioAssay (EPA / NIEHS)
Records with an inconclusive call do not appear. Active and inactive are the calls of the source. The calls were made as follows, unless noted: active = hit-call score of the fitted dose curve at least 0.9, where 1 is the maximum; inactive = score below 0.9.

Legend:
[1] = molecular target: Paired box protein Pax-6 (Homo sapiens) (UniProt P26367); experiment: ATG_Pax6_CIS: Attagene CIS-FACTORIAL HepG2 Assay for human Paired Box 6 (PAX6) (AID 2282956); conditions: HepG2 CIS-FACTORIAL PAX6 reporter transcription, RNA readout; actives raise or lower the signal
Sequence of Paired box protein Pax-6 (Homo sapiens) (P26367 whole entry, looked up): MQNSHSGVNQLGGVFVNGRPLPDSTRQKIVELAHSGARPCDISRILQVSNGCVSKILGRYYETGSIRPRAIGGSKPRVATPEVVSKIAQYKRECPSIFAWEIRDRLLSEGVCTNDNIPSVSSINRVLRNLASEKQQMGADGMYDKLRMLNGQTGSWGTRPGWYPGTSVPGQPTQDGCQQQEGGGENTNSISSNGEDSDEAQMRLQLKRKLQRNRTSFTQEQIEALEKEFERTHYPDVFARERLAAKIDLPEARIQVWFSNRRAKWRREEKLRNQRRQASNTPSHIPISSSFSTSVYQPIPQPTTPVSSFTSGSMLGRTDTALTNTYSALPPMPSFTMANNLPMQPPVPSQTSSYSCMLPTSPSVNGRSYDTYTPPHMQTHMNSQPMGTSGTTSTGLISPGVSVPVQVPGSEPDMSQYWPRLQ
In short: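 After twenty-four hours of chemical exposure, transfected HepG2 cells are harvested for RNA. Cis-promoter reporter transcripts are amplified, fluorescently labelled and sized by capillary electrophoresis, with gain and loss of signal scored against DMSO.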

[2] = ATG_PXRE_CIS: Attagene CIS-FACTORIAL HepG2 Assay for human Pregnane X Receptor Element (PXRE) (AID 2282957); conditions: HepG2 Attagene CIS-FACTORIAL PXRE reporter, mRNA; actives raise or lower the signal
In short: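 HepG2 cells transiently transfected with cis-regulated multiple reporter transcription units; endogenous factor activity measured as reporter mRNA 24 h after dosing. RT-PCR, fluorescent primer extension, HpaI digestion, capillary electrophoresis; bidirectional fit versus DMSO baseline.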

[3] = ATG_PPRE_CIS: Attagene CIS-FACTORIAL HepG2 Assay for human Peroxisome Proliferator-activated Response Element (PPRE) (AID 2282958); conditions: HepG2 PPRE cis-element reporter, Attagene transcription factor profiling; actives raise or lower the signal
In short: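 HepG2, transient MRTU transfection (cis promoter elements, endogenous TFs). 24 h dosing. RNA → oligo(dT) RT → PCR → 6-FAM primer extension → HpaI digest → CE. Bidirectional fit vs DMSO.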

[4] = ATG_RORE_CIS: Attagene CIS-FACTORIAL HepG2 Assay for human RAR-related Orphan Receptor Element (RORE) (AID 2282959); conditions: HepG2 Attagene cis-factorial RORE reporter, mRNA; actives raise or lower the signal
In short: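 Transient MRTU transfection of human HepG2 liver cells (FuGene 6); 24 h compound exposure; TriZol RNA, oligo(dT) RT, PCR, FAM labeling, HpaI cut, CE fragment analysis. DMSO = negative control/baseline.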

[5] = ATG_Sox_CIS: Attagene CIS-FACTORIAL HepG2 Assay for human SRY-box transcription factor (SOX) (AID 2282960); conditions: HepG2 Attagene cis-factorial SOX reporter, mRNA; actives raise or lower the signal
In short: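 Endogenous factor activity in human liver HepG2 cells carrying transfected cis-regulated reporter units. RNA taken 24 h post-dose, reverse-transcribed, PCR-amplified and sized by capillary electrophoresis. Gain or loss of signal fitted relative to DMSO.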

[6] = molecular target: Transcription factor Sp1 (Homo sapiens) (UniProt P08047); experiment: ATG_Sp1_CIS: Attagene CIS-FACTORIAL HepG2 Assay for human Specificity Protein 1 (Sp1) (AID 2282961); conditions: HepG2 Sp1 cis-reporter transcription, actives raise or lower the signal
Sequence of Transcription factor Sp1 (Homo sapiens) (P08047 whole entry, looked up): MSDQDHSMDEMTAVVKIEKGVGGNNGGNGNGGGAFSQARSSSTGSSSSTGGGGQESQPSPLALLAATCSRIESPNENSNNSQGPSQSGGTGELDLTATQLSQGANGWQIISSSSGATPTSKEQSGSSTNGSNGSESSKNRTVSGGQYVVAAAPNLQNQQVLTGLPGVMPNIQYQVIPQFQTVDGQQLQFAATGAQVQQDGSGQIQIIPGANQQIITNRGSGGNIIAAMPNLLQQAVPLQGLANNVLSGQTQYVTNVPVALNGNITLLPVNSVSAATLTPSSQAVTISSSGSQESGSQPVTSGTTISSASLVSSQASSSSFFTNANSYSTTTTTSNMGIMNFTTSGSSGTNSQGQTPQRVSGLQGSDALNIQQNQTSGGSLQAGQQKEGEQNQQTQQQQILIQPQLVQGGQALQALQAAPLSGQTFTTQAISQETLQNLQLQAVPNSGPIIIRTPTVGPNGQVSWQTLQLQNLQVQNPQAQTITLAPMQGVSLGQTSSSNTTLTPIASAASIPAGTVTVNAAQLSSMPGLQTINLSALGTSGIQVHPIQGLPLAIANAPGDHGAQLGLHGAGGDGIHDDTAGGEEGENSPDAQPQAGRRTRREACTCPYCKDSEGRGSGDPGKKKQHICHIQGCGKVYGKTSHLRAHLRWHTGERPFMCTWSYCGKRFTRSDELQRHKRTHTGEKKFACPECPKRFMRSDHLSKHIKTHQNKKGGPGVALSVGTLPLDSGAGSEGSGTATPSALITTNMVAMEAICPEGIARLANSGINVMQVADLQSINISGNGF
In short: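 Transient MRTU-transfected HepG2, 24 h compound exposure. Total RNA → oligo(dT) RT → PCR of reporter → 6-FAM primer extension → HpaI digest → CE. Endpoint fitted both directions vs DMSO.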

[7] = ATG_SREBP_CIS: Attagene CIS-FACTORIAL HepG2 Assay for human Sterol Regulatory Element Binding (SREBP) (AID 2282962); conditions: HepG2 Attagene cis-factorial SREBP reporter, mRNA; actives raise or lower the signal
In short: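 Twenty-four hours after chemical dosing of transfected HepG2 cultures, reporter RNA was converted to cDNA, amplified, end-labelled with 6-FAM and resolved by capillary electrophoresis. Responses were fitted relative to DMSO.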

[8] = molecular target: Signal transducer and activator of transcription 3 (Homo sapiens) (UniProt P40763); experiment: ATG_STAT3_CIS: Attagene CIS-FACTORIAL HepG2 Assay for human Signal Transducer and Activator of Transcription 3 (STAT3) (AID 2282963); conditions: HepG2, Attagene cis-factorial STAT3 reporter transcription; actives raise or lower the signal
Sequence of Signal transducer and activator of transcription 3 (Homo sapiens) (P40763 whole entry, looked up): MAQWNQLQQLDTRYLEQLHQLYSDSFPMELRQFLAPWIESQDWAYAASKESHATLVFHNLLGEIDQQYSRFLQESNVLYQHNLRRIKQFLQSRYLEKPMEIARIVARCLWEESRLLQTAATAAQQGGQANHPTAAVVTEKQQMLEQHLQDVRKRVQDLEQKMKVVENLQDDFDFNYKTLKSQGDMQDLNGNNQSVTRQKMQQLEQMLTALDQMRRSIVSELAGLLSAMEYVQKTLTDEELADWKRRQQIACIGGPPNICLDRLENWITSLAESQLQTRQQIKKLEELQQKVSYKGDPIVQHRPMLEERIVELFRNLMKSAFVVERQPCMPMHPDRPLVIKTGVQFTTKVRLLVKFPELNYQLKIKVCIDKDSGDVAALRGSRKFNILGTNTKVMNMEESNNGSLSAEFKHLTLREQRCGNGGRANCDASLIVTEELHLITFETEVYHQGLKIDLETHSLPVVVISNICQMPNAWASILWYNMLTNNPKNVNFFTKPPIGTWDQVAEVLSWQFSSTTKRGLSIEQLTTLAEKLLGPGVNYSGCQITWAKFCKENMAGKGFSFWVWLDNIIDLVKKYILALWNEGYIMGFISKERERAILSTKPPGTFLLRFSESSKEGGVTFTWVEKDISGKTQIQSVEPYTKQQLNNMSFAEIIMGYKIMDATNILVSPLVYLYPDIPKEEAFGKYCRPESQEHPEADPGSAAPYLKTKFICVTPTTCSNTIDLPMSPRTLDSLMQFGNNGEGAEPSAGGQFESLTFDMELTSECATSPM
In short: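 HepG2 cells transiently transfected with multiple cis-element-driven reporter units report endogenous transcription factor activity. After 24 h compound exposure, reporter mRNA is measured by RT-PCR, 6-FAM labelling, HpaI digestion and capillary electrophoresis. Fitted bidirectionally versus DMSO.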

[9] = ATG_TA_CIS: Attagene CIS-FACTORIAL HepG2 Assay for human TA Basal Promoter (AID 2282964); conditions: HepG2 Attagene CIS-factorial TA basal promoter reporter; actives raise or lower the signal
In short: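 Multiplexed mRNA reporter assay, HepG2, 24 h. Reporter cDNA amplified, 6-FAM primer-extended, HpaI-cut, CE-sized; DMSO = negative control and baseline.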

[10] = ATG_TCF_b_cat_CIS: Attagene CIS-FACTORIAL HepG2 Assay for human T-Cell-Factor with beta-catenin (TCF/b-cat) (AID 2282965); conditions: HepG2 TCF/beta-catenin cis-reporter transcription, actives raise or lower the signal
In short: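 Cells of the HepG2 line carry transiently transfected reporter units whose promoters respond to endogenous factors. Twenty-four hours post-dosing, reporter mRNA induction is measured by fluorescent RT-PCR and capillary electrophoresis, with DMSO as baseline.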

[11] = ATG_TAL_CIS: Attagene CIS-FACTORIAL HepG2 Assay for human TAL Basal Promoter (AID 2282966); conditions: HepG2 Attagene cis-factorial TAL promoter reporter; actives raise or lower the signal;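 also: background control endpoint measuring basal TAL promoter reporter mRNA not a specific factor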
In short: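 HepG2 cells were transiently transfected with promoter-driven multiplexed reporter units and dosed for 24 h. Reporter mRNA was measured by RT-PCR with capillary electrophoresis fluorescence; bidirectional fits used DMSO as baseline, serving as a background control.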

[12] = ATG_TGFb_CIS: Attagene CIS-FACTORIAL HepG2 Assay for human Transforming Growth Factor (TGF) (AID 2282967); conditions: HepG2 Attagene CIS TGFb reporter, mRNA transcription; actives raise or lower the signal
In short: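 Transcript-level reporter readout: HepG2 transfectants, 24 h exposure, RNA to cDNA, reporter-specific PCR, fluorescent primer extension, capillary sizing against ROX standards. Gain- or loss-of-signal relative to DMSO.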

[13] = ATG_VDRE_CIS: Attagene CIS-FACTORIAL HepG2 Assay for human Vitamin D Receptor Element (VDRE) (AID 2282968); conditions: HepG2 VDRE cis-reporter transcription, actives raise or lower the signal
In short: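 Transiently transfected HepG2 cells carrying cis-regulated reporter transcription units were exposed for 24 h. Reporter mRNA was measured by RT-PCR with fluorescent labelling and capillary electrophoresis, and fitted in both directions against DMSO.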

[14] = molecular target: Estrogen receptor (Homo sapiens) (UniProt P03372); experiment: ATG_ERa_TRANS: Attagene TRANS-FACTORIAL HepG2 Assay for human Estrogen Receptor alpha (ERa) (AID 2282970; active = hit-call score of the fitted dose curve at least 0.9, where 1 is the maximum); conditions: HepG2 Attagene TRANS ERa GAL4 reporter, mRNA
Sequence of Estrogen receptor (Homo sapiens) (P03372 whole entry, looked up, the tested form may be a part): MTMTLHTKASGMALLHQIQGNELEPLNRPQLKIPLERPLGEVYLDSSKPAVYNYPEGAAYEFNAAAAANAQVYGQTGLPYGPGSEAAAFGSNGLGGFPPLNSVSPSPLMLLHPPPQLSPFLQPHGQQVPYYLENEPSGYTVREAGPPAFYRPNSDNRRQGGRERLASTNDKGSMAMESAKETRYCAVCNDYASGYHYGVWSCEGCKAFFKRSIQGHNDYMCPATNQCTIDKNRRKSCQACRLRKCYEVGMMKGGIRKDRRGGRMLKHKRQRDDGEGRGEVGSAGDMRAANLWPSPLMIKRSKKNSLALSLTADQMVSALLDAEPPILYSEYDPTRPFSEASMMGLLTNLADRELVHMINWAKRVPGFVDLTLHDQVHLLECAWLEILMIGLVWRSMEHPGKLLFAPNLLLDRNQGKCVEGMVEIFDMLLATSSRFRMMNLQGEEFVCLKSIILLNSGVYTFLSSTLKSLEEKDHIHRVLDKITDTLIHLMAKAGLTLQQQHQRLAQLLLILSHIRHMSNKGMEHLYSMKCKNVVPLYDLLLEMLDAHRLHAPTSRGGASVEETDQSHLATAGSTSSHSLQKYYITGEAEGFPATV
In short: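 HepG2 cells transiently transfected with multiplexed GAL4-UAS reporter units; ERa activity read via exogenous chimeric NR-Gal4 protein. After 24 hour compound exposure, reporter mRNA measured by RT-PCR with 6-FAM labelling and capillary electrophoresis; gain-of-signal fitted relative to DMSO.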

[15] = molecular target: X-box-binding protein 1 (Homo sapiens) (UniProt P17861); experiment: ATG_Xbp1_CIS: Attagene CIS-FACTORIAL HepG2 Assay for human X-box Binding Protein 1 (XBP1) (AID 2282972); conditions: HepG2 XBP1 cis-element reporter, Attagene multiplex; actives raise or lower the signal
Sequence of X-box-binding protein 1 (Homo sapiens) (P17861 whole entry, looked up): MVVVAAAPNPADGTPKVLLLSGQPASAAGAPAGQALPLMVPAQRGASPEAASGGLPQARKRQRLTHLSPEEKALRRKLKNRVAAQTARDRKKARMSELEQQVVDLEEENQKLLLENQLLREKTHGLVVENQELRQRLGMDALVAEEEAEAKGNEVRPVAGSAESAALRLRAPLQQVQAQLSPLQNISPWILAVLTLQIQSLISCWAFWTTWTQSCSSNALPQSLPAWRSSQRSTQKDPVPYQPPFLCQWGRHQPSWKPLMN
In short: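 After a 24-hour chemical exposure of HepG2 cells carrying cis-regulated reporters, reporter mRNA levels are assessed. Quantification uses RT-PCR, 6-FAM labelling and capillary electrophoresis. Gain- or loss-of-signal is fitted against DMSO.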

[16] = ATG_M_19_TRANS: Attagene TRANS-FACTORIAL HepG2 Assay for M19 Transcription Factor (Internal Marker) (AID 2282974; active = hit-call score of the fitted dose curve at least 0.9, where 1 is the maximum); conditions: HepG2 Attagene TRANS-FACTORIAL M19 internal marker reporter
In short: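 Fluorescence of 6-FAM-labelled reporter cDNA fragments, separated by capillary electrophoresis, served as the readout. These derived from HepG2 cells carrying transfected GAL4-UAS reporter units after 24 h dosing, with DMSO as negative control.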

[17] = molecular target: Steroid hormone receptor ERR1 (Homo sapiens) (UniProt P11474); experiment: ATG_ERRa_TRANS: Attagene TRANS-FACTORIAL HepG2 Assay for human Estrogen-Related Receptor alpha (ERRa) (AID 2282971; active = hit-call score of the fitted dose curve at least 0.9, where 1 is the maximum); conditions: HepG2 Attagene TRANS reporter, ERRa transactivation
Sequence of Steroid hormone receptor ERR1 (Homo sapiens) (P11474 whole entry, looked up, the tested form may be a part): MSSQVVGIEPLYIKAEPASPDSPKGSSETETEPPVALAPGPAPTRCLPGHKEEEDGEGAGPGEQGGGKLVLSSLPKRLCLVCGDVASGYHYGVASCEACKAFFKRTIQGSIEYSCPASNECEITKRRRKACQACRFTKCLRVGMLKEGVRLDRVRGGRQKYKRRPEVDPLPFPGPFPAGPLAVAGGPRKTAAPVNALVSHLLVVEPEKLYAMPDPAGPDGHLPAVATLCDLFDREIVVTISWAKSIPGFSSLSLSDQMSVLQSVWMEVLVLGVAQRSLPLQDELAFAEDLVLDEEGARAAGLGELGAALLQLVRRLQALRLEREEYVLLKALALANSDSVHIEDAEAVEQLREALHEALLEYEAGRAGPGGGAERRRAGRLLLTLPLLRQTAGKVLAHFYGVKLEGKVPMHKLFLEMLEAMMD
In short: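 HepG2 cells transiently transfected with multiplexed GAL4-UAS reporter units reading chimeric ERRa-Gal4 activity; 24 h compound exposure. Reporter mRNA measured by RT-PCR, 6-FAM labelling, HpaI digest and capillary electrophoresis; gain of signal fitted versus DMSO baseline.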

[18] = ATG_GAL4_TRANS: Attagene TRANS-FACTORIAL HepG2 Assay for GAL4 (Internal Marker) (AID 2282976; active = hit-call score of the fitted dose curve at least 0.9, where 1 is the maximum); conditions: HepG2 Attagene TRANS GAL4 internal marker reporter
In short: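 HepG2 cells transiently transfected with multiplexed GAL4-UAS reporter constructs were dosed for 24 h. Reporter mRNA was measured by RT-PCR, 6-FAM primer extension, HpaI digestion and capillary electrophoresis, and gain of signal was fitted relative to DMSO.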

[19] = molecular target: Estrogen-related receptor gamma (Homo sapiens) (UniProt P62508); experiment: ATG_ERRg_TRANS: Attagene TRANS-FACTORIAL HepG2 Assay for human Estrogen-Related Receptor gamma (ERRg) (AID 2282977; active = hit-call score of the fitted dose curve at least 0.9, where 1 is the maximum;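 also: hits increase reporter signal over DMSO so potencies reflect activators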); conditions: HepG2 Attagene TRANS reporter, ERRg transactivation
Sequence of Estrogen-related receptor gamma (Homo sapiens) (P62508 whole entry, looked up, the tested form may be a part): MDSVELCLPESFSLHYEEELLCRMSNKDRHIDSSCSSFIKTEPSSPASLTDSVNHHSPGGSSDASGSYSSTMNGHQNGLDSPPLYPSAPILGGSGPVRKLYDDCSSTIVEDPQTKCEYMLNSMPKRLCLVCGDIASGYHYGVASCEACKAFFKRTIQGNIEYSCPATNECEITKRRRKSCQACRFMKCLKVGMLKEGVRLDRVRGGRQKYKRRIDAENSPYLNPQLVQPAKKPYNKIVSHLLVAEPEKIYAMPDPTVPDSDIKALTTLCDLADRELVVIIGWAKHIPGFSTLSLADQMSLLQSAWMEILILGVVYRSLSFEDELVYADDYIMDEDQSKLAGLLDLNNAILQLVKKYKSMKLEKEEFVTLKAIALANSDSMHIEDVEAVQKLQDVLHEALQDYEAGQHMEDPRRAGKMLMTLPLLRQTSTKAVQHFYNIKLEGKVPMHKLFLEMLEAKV
In short: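 HepG2 cells transiently transfected with multiplexed GAL4-UAS reporter units driven by chimeric NR-Gal4 proteins; 24 h exposure. Reporter mRNA quantified by RT-PCR, fluorescent labelling, HpaI digestion and capillary electrophoresis; gain of signal vs DMSO.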

[20] = molecular target: Glucocorticoid receptor (Homo sapiens) (UniProt P04150); experiment: ATG_GR_TRANS: Attagene TRANS-FACTORIAL HepG2 Assay for human Glucocorticoid Receptor (GR) (AID 2282978; active = hit-call score of the fitted dose curve at least 0.9, where 1 is the maximum;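 also: activators score as hits since higher reporter transcript over DMSO is fitted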); conditions: HepG2 Attagene TRANS GR reporter, mRNA transcription
Sequence of Glucocorticoid receptor (Homo sapiens) (P04150 whole entry, looked up, the tested form may be a part): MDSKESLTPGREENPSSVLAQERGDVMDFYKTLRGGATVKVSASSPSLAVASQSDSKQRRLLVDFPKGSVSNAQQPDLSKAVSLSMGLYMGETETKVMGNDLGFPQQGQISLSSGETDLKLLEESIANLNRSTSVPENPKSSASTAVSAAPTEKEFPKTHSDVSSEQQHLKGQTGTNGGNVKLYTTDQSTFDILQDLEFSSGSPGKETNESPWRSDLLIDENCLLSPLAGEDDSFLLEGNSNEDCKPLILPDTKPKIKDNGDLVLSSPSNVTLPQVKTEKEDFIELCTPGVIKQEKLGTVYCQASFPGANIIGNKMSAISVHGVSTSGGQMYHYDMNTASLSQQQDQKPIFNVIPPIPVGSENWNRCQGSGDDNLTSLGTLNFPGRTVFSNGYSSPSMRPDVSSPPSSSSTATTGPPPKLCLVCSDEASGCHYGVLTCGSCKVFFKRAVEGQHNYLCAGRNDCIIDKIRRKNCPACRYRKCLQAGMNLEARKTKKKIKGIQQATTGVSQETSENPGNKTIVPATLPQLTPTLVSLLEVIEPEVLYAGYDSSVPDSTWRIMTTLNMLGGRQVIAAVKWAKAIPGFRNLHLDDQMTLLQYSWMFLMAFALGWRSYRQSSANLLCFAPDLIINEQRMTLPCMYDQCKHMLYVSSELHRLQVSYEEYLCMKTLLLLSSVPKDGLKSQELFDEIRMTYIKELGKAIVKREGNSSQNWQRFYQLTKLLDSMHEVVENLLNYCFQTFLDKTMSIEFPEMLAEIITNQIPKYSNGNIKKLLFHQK
In short: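 Fluorescent capillary-electrophoresis quantitation of reporter mRNA is the readout, taken 24 h after dosing human HepG2 cells carrying transiently transfected GAL4-UAS reporter units activated by chimeric NR-GAL4 fusions; activity scored as induction over DMSO.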

SMILES: Oc1ccc2c(c1)OC[C@@H](N1CCC(O)(c3ccc(F)cc3)CC1)[C@H]2O
- AC50 [1]: 63.7 µM (active)
- AC50 [2]: 13.7 µM (active)
- outcome [3]: inactive
- AC50 [4]: 50 µM (active)
- outcome [5]: inactive
- outcome [6]: inactive
- outcome [7]: inactive
- outcome [8]: inactive
- outcome [9]: inactive
- outcome [10]: inactive
- outcome [11]: inactive
- AC50 [12]: 64.6 µM (active)
- AC50 [13]: 30.1 µM (active)
- AC50 [14]: 6.61 µM (active)
- outcome [15]: inactive

SMILES: Nc1ccc(S(=O)(=O)c2ccc(N)cc2)cc1
- outcome [1]: inactive
- outcome [2]: inactive
- outcome [3]: inactive
- outcome [4]: inactive
- outcome [5]: inactive
- outcome [6]: inactive
- outcome [7]: inactive
- outcome [8]: inactive
- outcome [9]: inactive
- outcome [10]: inactive
- outcome [11]: inactive
- outcome [12]: inactive
- outcome [14]: inactive
- outcome [15]: inactive
- outcome [16]: inactive

SMILES: NS(=O)(=O)c1cc2c(cc1Cl)NCNS2(=O)=O
- outcome [1]: inactive
- outcome [2]: inactive
- outcome [4]: inactive
- outcome [5]: inactive
- outcome [6]: inactive
- outcome [7]: inactive
- outcome [8]: inactive
- outcome [9]: inactive
- outcome [10]: inactive
- outcome [11]: inactive
- outcome [12]: inactive
- AC50 [13]: 4.41 µM (active)
- outcome [14]: inactive
- outcome [17]: inactive
- outcome [15]: inactive
- outcome [16]: inactive
- outcome [18]: inactive
- outcome [19]: inactive
- outcome [20]: inactive

SMILES: CC1(C)NC(=O)NC1=O
- outcome [1]: inactive
- AC50 [2]: 25.7 µM (active)
- outcome [3]: inactive
- outcome [4]: inactive
- outcome [5]: inactive
- outcome [6]: inactive
- outcome [8]: inactive
- outcome [9]: inactive
- outcome [10]: inactive
- outcome [11]: inactive
- outcome [12]: inactive
- outcome [13]: inactive
- AC50 [14]: 26.3 µM (active)
- outcome [17]: inactive
- outcome [15]: inactive
- outcome [16]: inactive
- outcome [20]: inactive

SMILES: CCOC(=O)CCC(=O)OCC
- outcome [1]: inactive
- AC50 [2]: 47.8 µM (active)
- outcome [3]: inactive
- outcome [4]: inactive
- outcome [5]: inactive
- outcome [6]: inactive
- outcome [7]: inactive
- outcome [8]: inactive
- outcome [9]: inactive
- outcome [10]: inactive
- outcome [11]: inactive
- outcome [12]: inactive
- outcome [13]: inactive
- outcome [17]: inactive
- outcome [15]: inactive

SMILES: NC(=O)Cn1c(=O)cc(CCN2CCN(c3nccc4sccc34)CC2)c2ccc(F)cc21
- outcome [1]: inactive
- AC50 [2]: 5.72 µM (active)
- outcome [4]: inactive
- outcome [5]: inactive
- outcome [6]: inactive
- AC50 [7]: 18.4 µM (active)
- outcome [8]: inactive
- outcome [9]: inactive
- AC50 [10]: 30.9 µM (active)
- outcome [11]: inactive
- outcome [12]: inactive
- outcome [13]: inactive
- outcome [14]: inactive
- outcome [17]: inactive
- outcome [15]: inactive
- outcome [16]: inactive
- outcome [18]: inactive
- outcome [19]: inactive
- outcome [20]: inactive

SMILES: CCCCCCCCCCCCCO
- AC50 [1]: 34.3 µM (active)
- outcome [2]: inactive
- outcome [3]: inactive
- outcome [5]: inactive
- outcome [6]: inactive
- outcome [7]: inactive
- outcome [8]: inactive
- outcome [9]: inactive
- AC50 [10]: 34.3 µM (active)
- outcome [11]: inactive
- outcome [12]: inactive
- outcome [13]: inactive
- AC50 [14]: 65.7 µM (active)
- outcome [17]: inactive
- outcome [15]: inactive
- outcome [16]: inactive
- outcome [20]: inactive

SMILES: CCNc1cccc(C)c1
- outcome [1]: inactive
- outcome [2]: inactive
- outcome [3]: inactive
- outcome [4]: inactive
- outcome [5]: inactive
- outcome [6]: inactive
- outcome [8]: inactive
- outcome [9]: inactive
- outcome [10]: inactive
- outcome [11]: inactive
- outcome [12]: inactive
- outcome [13]: inactive
- outcome [15]: inactive
- outcome [19]: inactive
